Several values for one entry are separate records, joined by “and”; a condition that tells them apart may be missing. Equal entries are not always repeated. Hit rate of the full screen: of about 5,500 compounds, about 2,000 (36%) were called active. Not shown: some 18% with an inconclusive outcome. Cut-off read from the data, not from the text of the source: active = normalized growth mostly below about 0.91 (no sharp cut-off); inconclusive = no clear call, values can overlap the other calls; inactive = mostly above about 0.92. Some of the results follow.
Experiment: chemical genetic growth profiling, strain panel (AID 1159580);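 note: tested at 20 µM; growth read once vehicle control cultures reached saturation at 30 °C; 1 = growth at the plate median or of vehicle wells; lower values mean less growth of the strain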
Conditions: S. cerevisiae deletion strains, growth OD

Measured: normalized growth

OC(CCN1CCCCC1)(c1ccccc1)c1ccccc1
inactive: locus YAL021C, strain ccr4, hits give low values 1.01 | locus YAL026C, strain drs2, hits give low values 0.985 | locus YAL030W, strain snc1, hits give low values 0.99 | locus YBL061C, strain skt5, hits give low values 0.986 | locus YBR009C, strain hhf1, hits give low values 0.939 | locus YBR021W, strain FUR4, hits give low values 1.02 | locus YBR023C, strain chs3, hits give low values 0.99 | locus YBR171W, strain sec66, hits give low values 0.987 | locus YBR229C, strain ROT2, hits give low values 1 | locus YBR231C, strain swc5, hits give low values 1.01 | locus YBR279W, strain paf1, hits give low values 0.995 | locus YCL011C, strain gbp2, hits give low values 0.969 | locus YCL016C, strain dcc1, hits give low values 0.975 | locus YCL029C, strain bik1, hits give low values 1.01 | locus YCL061C, strain MRC1, hits give low values 1 | locus YCL069W, strain vba3, hits give low values 0.977 | locus YCR088W, strain abp1, hits give low values 0.983 | locus YDL005C, strain med2, hits give low values 1.01 | locus YDL035C, strain GPR1, hits give low values 1.04 | locus YDL040C, strain nat1, hits give low values 0.992 | locus YDL074C, strain BRE1, hits give low values 1.03 | locus YDL101C, strain DUN1, hits give low values 1.01 | locus YDL134C, strain PPH21, hits give low values 1.03 | locus YDL185W, strain tfp1, hits give low values 1.01 | locus YDL192W, strain arf1, hits give low values 1.02 | locus YDR001C, strain nth1, hits give low values 0.989 | locus YDR069C, strain doa4, hits give low values 0.997 | locus YDR101C, strain arx1, hits give low values 0.993 | locus YDR137W, strain rgp1, hits give low values 1.01 | locus YDR159W, strain sac3, hits give low values 1.01 | locus YDR162C, strain NBP2, hits give low values 1.01 | locus YDR195W, strain ref2 1.02 | locus YDR297W, strain sur2, hits give low values 0.984 | locus YDR318W, strain mcm21, hits give low values 1.01 | locus YDR334W, strain swr1, hits give low values 0.99 | locus YDR335W, strain msn5, hits give low values 0.986 | locus YDR388W, hits give low values 1.01 | locus YDR392W, strain spt3, hits give low values 0.886 | locus YDR502C, strain sam2, hits give low values 1 | locus YEL003W, strain gim4, hits give low values 0.98 | locus YEL037C, strain rad23, hits give low values 0.985 | locus YEL061C, strain CIN8 (second series), hits give low values 0.977 | locus YEL061C, strain CIN8, hits give low values 1.01 | locus YER015W, strain faa2, hits give low values 0.994 | locus YER016W, strain bim1, hits give low values 0.997 | locus YER110C, hits give low values 1.01 | locus YER111C, strain swi4, hits give low values 0.983 | locus YER155C, strain BEM2 (second series), hits give low values 0.995 | locus YER155C, strain BEM2, hits give low values 1 | locus YER167W, strain BCK2, hits give low values 1.01 | locus YFR010W, strain ubp6, hits give low values 0.987 | locus YGL078C, strain dbp3, hits give low values 1 | locus YGL086W, strain mad1, hits give low values 1 | locus YGL167C, strain pmr1, hits give low values 0.984 | locus YGL173C, strain kem1, hits give low values 0.986 | locus YGL227W, strain vid30, hits give low values 0.989 | locus YGL240W, strain doc1, hits give low values 1.02 | locus YGL248W, strain PDE1, hits give low values 1.01 | locus YGL253W, strain hxk2, hits give low values 1.02 | locus YGR078C, strain PAC10, hits give low values 1.01 | locus YGR135W, strain pre9, hits give low values 1.01 | locus YGR252W, strain gcn5, hits give low values 1.01 | locus YHR013C, strain ard1, hits give low values 1.01 | locus YHR027C, strain rpn1, hits give low values 0.99 | locus YHR030C, strain SLT2, hits give low values 1.01 and 1.03 | locus YHR079C, strain IRE1 (second series), hits give low values 1.01 | locus YHR079C, strain IRE1, hits give low values 1.03 | locus YHR094C, strain hxt1, hits give low values 1.01 | locus YHR129C, strain ARP1, hits give low values 1 | locus YHR142W, strain chs7, hits give low values 0.946 | locus YHR200W, strain rpn10, hits give low values 1.01 | locus YIL066C, strain RNR3, hits give low values 1.01 | locus YIL073C, strain SPO22, hits give low values 1.09 | locus YIL125W, strain kgd1, hits give low values 1.01 | locus YIR030C, strain dcg1, hits give low values 1.01 | locus YJL092W, strain hpr5, hits give low values 0.988 | locus YJL095W, strain BCK1 (second series), hits give low values 0.982 | locus YJL095W, strain BCK1, hits give low values 0.996 and 1.05 | locus YJL115W, strain asf1, hits give low values 0.982 | locus YJL129C, strain trk1, hits give low values 0.987 | locus YJL134W, strain LCB3, hits give low values 1 | locus YJL154C, strain vps35, hits give low values 0.984 | locus YJL164C, strain tpk1, hits give low values 0.967 | locus YJL166W, strain qcr8, hits give low values 1 | locus YJL168C, strain set2, hits give low values 1.01 | locus YJL187C, strain SWE1 (second series), hits give low values 1.01 | locus YJL187C, strain SWE1, hits give low values 0.996 | locus YJR043C, strain POL32, hits give low values 1.04 | locus YJR066W, strain TOR1, hits give low values 0.938
